From PubChem BioAssay come the findings set out here.

Assay [1] concerns Plasmodium falciparum Sir2 (PF13_0152, Sir2A). Kind of assay: pfSir2 binders on small-molecule microarrays, primary screen, biochemical, small-molecule microarray, 635 nm fluorescence (AID 1098).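 Further: score merges spot fluorescence intensity with its signal-to-noise ratio.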 Conditions: small-molecule microarray binding, fluorescence 635 nm; higher = more signal.
Assay [2] is described as follows: small-molecule microarray binders of probe aDKK1, primary screen, biochemical, biotinylated probe, 635/667 nm fluorescence (AID 1099).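 Further: score merges 667nm spot fluorescence with signal to noise across triplicate slides.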 Conditions: higher = more signal.
A short description of assay [3]: small-molecule microarray binders of probe aCHRDL2, primary screen, biochemical, biotinylated probe, 635/667 nm fluorescence (AID 1100). Conditions: higher = more signal.
A short description of assay [4]: splicing luciferase reporter signal modulators, primary screen, spliceosome inhibition project, cell-based, HEK293, splice +/- reporter (AID 1101).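 Further: HEK293 cells carrying a splicing-competent luciferase reporter gene; test concentration not given here.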 The conditions noted are these: luminescence, 24 h, higher = more signal, called active from +8 up or from −8 down. (In general: Reporter assays use an easily measured gene product as a stand-in for the process of interest.)

For assay [5], the target named is Fibroblast growth factor 10 (Homo sapiens) (UniProt O15520). Kind of assay: FGF10 binders on small-molecule microarrays, primary screen, biochemical, small-molecule microarray, 635 nm fluorescence (AID 1102). The conditions noted are these: FGF10 binding, fluorescence 635 nm, higher = more signal.
Assay [6] deals with glycogen synthase kinase-3 (GSK3A per assay name; protocol says GSK3B). The experiment in a line: GSK3 binders on small-molecule microarrays, primary screen, biochemical, small-molecule microarray, 635 nm fluorescence, GSK3A (AID 1103). Further: the record names both GSK3A and GSK3B. The conditions noted are these: small-molecule microarray binding, fluorescence 635 nm; higher = more signal.
The target in assay [7] is Epidermal growth factor receptor (Homo sapiens) (UniProt P00533). The experiment in a line: EGFR binders on small-molecule microarrays, primary screen, biochemical, small-molecule microarray, 635 nm fluorescence (AID 1104).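 Further: score merges 667 nm emission intensity with spot signal to noise over triplicate slides.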 Conditions: EGFR binding, higher = more signal.
Assay [8] has as its target Follistatin-related protein 3 (Homo sapiens) (UniProt O95633). The experiment in a line: FSTL3 binders on small-molecule microarrays, primary screen, biochemical, small-molecule microarray, 635 nm fluorescence (AID 1105).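 Further: score merges emission near 667 nm and signal to noise per printed spot across three slides.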 The conditions noted are these: FSTL3 binding, higher = more signal.
The target of assay [9] is Dickkopf-related protein 1 (Homo sapiens) (UniProt O94907). The experiment in a line: DKK1 binders on small-molecule microarrays, primary screen, biochemical, small-molecule microarray, 635 nm fluorescence scan (AID 1106).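 Further: score merges emission near 667 nm with signal to noise over three replicate slides.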 The conditions noted are these: DKK1 binding, higher = more signal.
Assay [10] concerns Inhibin beta A chain (activin A). The experiment in a line: INHBA (activin A) binders on microarrays, primary screen, biochemical, small-molecule microarray, 635 nm fluorescence scan (AID 1107).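 Further: mouse activin A protein probed at 4.33 µg/mL on printed slides; score merges bound-protein fluorescence near 667 nm with spot signal-to-noise.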 The conditions noted are these: small-molecule microarray binding, higher = more signal.
Assay [11] has as its system Human papillomavirus type 1a protein E7 (residues 44-93). Kind of assay: HPV1a E7 fragment binders on microarrays, primary screen, biochemical, small-molecule microarray, residues 44-93, 635 nm fluorescence (AID 1108).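 Further: E7 fragment applied at 1 µg/mL in TBST for 1 h at 4 C; score combines spot fluorescence with its signal to noise ratio.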 Conditions: small-molecule microarray binding, fluorescence 635 nm; higher = more signal.
Assay [12] can be described thus: modulators of HCV replicon luciferase signal, primary screen, HCV replication inhibitor project, Huh7 cells, luciferase reporter (AID 1109).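 Further: huh7 hepatoma cells harbouring a luciferase neomycin HCV replicon reporter; luciferase luminescence as measure of HCV replicon replication; test concentration not given here.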 The conditions noted are these: 48 h, higher = more signal. In general terms: Replicon systems follow genome replication, usually without infectious particles.
Assay [13] addresses Left-right determination factor 2 (Homo sapiens) (UniProt O00292). Kind of assay: LEFTY2 binders on small-molecule microarrays, primary screen, biochemical, small-molecule microarray, 635 nm fluorescence scan (AID 1110). Conditions: LEFTY2 binding, higher = more signal.
Assay [14] concerns the target Calmodulin-1 (Homo sapiens) (UniProt P0DP23). Kind of assay: CALM1 binders on microarrays, EGTA buffer, profiling panel, biochemical, small-molecule microarray, Cy5-labelled CALM1 (AID 1111).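 Further: labelled calmodulin applied in Tris saline Tween buffer holding calcium plus EGTA and DTT.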 The conditions noted are these: Cy5-CALM1 binding fluorescence, higher = more signal.
Assay [15] shares this target. Kind of assay: calcium-bound CALM1 binders on microarrays, profiling panel, artefact control for SMM control-protein annotation, biochemical, small-molecule microarray, Cy5-labelled CALM1, plus calcium (AID 1112).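 Further: score merges spot fluorescence with signal to noise from triplicate slides.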 The conditions noted are these: Cy5-CALM1 binding fluorescence, higher = more signal.
Assay [16] in a line: small-molecule microarray binders of probe aWnt5a, primary screen, biochemical, biotinylated probe, 635/667 nm fluorescence (AID 1113).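 Further: score merges 667 nm fluorescence intensity with signal-to-noise per printed feature.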 Conditions: higher = more signal.
A short description of assay [17]: small-molecule microarray binders of probe aShh, primary screen, biochemical, biotinylated probe, 635/667 nm fluorescence (AID 1114).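 Further: probe is biotin-labelled aShh protein from a stem cell growth factor screen; measures binding of labelled protein to compounds printed on the slide; score merges feature fluorescence at 667 nm with signal-to-noise.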 The conditions noted are these: higher = more signal.
Assay [18] can be described thus: small-molecule microarray binders of probe aNog, primary screen, biochemical, biotinylated probe, 635/667 nm fluorescence (AID 1115).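 Further: probe is biotinylated aNog protein used at 0.15 µg/mL for 1 h at 4 C; z-score combines 667 nm fluorescence of each spot with its signal to noise.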 The conditions noted are these: higher = more signal.
The target of assay [19] is Torsin-1A-interacting protein 1 (Homo sapiens) (UniProt Q5JTV8). Kind of assay: LAP1 binders from COS7 cell lysate, primary screen, small-molecule microarray, 635/667 nm fluorescence (AID 1116). Conditions: COS7-hLAP1 lysate binding, 635 nm fluorescence, higher = more signal.
Assay [20] deals with Alpha-bungarotoxin (Bungarus multicinctus) (UniProt P60615). The experiment in a line: alpha-bungarotoxin binders on microarray, profiling panel, artefact control for SMM control protein annotation, biochemical, small-molecule microarray, Alexa647 label, 635/667 nm fluorescence (AID 1117). The conditions noted are these: alpha-BTX-A647 binding fluorescence, higher = more signal.

The source made the active and inactive calls.

Follistatin-related protein 3 (Homo sapiens), sequence (O95633 whole entry, looked up): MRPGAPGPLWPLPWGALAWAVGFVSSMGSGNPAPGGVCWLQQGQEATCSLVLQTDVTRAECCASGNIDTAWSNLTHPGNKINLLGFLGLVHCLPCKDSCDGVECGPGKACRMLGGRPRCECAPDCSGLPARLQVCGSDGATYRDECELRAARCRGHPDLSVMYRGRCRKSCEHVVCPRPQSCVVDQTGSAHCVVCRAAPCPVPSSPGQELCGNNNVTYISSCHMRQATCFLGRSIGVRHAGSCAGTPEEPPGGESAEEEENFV
Fibroblast growth factor 10 (Homo sapiens), sequence (O15520 whole entry, looked up): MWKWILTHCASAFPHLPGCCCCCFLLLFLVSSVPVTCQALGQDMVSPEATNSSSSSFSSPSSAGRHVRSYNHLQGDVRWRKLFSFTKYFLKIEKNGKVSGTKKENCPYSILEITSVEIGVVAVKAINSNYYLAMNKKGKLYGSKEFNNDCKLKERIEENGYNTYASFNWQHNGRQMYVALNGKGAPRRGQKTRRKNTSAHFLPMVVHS
Dickkopf-related protein 1 (Homo sapiens), sequence (O94907 whole entry, looked up): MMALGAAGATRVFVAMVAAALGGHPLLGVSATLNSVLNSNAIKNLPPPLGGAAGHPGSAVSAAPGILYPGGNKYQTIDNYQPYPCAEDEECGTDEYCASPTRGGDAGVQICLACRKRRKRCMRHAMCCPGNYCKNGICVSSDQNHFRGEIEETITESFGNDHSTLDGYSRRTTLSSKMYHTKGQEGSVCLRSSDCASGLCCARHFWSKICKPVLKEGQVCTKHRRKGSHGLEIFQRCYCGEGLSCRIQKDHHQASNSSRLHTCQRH
Torsin-1A-interacting protein 1 (Homo sapiens), sequence (Q5JTV8 whole entry, looked up): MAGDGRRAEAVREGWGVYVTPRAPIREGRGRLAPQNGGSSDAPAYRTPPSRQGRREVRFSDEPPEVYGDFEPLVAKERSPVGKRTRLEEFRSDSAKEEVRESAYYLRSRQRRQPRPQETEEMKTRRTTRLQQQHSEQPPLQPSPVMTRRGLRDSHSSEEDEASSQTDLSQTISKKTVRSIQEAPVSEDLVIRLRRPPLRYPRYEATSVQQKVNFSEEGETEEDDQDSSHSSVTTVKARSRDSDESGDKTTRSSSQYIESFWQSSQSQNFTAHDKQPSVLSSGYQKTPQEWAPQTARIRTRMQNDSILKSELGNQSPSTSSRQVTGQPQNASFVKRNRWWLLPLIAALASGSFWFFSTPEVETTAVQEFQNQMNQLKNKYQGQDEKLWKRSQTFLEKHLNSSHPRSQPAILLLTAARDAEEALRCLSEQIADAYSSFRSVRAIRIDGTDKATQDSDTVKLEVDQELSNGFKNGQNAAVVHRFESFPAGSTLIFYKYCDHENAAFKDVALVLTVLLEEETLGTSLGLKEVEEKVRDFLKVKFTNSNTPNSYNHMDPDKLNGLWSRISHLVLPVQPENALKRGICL
Left-right determination factor 2 (Homo sapiens), sequence (O00292 whole entry, looked up): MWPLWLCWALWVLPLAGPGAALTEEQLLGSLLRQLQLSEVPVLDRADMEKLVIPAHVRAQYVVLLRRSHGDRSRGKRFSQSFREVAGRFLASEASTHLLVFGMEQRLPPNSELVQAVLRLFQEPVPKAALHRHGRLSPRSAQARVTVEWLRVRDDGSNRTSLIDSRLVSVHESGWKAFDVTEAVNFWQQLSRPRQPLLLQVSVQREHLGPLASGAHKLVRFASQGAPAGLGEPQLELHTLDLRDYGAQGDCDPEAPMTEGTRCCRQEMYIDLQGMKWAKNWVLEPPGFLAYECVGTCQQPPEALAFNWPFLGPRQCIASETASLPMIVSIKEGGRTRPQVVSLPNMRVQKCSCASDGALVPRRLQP
Alpha-bungarotoxin (Bungarus multicinctus), sequence (P60615 whole entry, looked up): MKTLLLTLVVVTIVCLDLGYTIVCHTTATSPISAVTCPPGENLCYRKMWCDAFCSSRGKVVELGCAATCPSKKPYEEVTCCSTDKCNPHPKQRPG
Epidermal growth factor receptor (Homo sapiens), sequence (P00533 whole entry, looked up): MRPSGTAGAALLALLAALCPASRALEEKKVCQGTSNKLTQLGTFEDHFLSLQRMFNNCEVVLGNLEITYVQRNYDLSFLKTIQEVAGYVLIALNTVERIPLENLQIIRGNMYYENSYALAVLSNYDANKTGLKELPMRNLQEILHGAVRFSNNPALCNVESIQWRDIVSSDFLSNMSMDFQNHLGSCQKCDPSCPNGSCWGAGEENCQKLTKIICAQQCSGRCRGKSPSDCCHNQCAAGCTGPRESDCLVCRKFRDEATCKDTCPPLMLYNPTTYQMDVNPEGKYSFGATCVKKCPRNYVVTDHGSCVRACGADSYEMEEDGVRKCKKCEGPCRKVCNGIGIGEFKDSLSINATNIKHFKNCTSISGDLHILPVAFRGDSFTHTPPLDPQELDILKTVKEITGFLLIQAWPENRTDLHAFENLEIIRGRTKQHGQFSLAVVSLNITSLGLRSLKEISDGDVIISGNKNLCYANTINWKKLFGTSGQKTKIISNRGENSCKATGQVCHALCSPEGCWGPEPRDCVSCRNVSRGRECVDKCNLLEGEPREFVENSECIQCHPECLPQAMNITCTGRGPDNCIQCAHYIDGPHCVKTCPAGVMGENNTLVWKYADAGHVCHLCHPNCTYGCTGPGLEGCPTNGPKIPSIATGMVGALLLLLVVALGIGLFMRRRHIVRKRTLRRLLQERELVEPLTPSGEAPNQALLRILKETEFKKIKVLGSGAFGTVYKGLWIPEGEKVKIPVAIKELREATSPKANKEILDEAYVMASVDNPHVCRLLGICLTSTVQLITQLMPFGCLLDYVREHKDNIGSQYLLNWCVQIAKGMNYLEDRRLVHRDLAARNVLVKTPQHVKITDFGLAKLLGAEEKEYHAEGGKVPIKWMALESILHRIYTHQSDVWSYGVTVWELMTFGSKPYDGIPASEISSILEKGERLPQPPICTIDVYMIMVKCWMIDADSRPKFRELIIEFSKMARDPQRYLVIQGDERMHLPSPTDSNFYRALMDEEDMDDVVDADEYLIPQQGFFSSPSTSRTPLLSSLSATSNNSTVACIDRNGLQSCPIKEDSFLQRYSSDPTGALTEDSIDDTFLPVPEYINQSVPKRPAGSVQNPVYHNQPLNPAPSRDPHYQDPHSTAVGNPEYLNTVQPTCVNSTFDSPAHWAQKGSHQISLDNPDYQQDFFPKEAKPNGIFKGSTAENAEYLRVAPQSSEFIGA

Turning to `Cc1ccc(S[C@]2(C(=O)NCc3ccccc3)CC(=O)N(Cc3ccccc3)[C@@H]2c2ccc(CO)cc2)cc1`, the composite z-score is 0.979 in assay [1]; 0.114 in assay [2]; 0.694 in assay [3]; -0.173 in [5]; -0.789 in assay [6]; -1.22 in assay [7]. In addition, the composite z-score in [8] is -1.01; in [9], -0.799; in [10] it was -0.317; in assay [11], 1.42; in [13], -0.934; in [14] it was -0.344. In addition, the composite z-score in assay [15] was -0.195; in [16], -0.0395; in assay [17], -0.0977; in assay [18], -0.364; in assay [19], 1.2; in assay [20], -0.593. Moreover, the z-score in assay [4] was 0.643 (inactive); in assay [12] it was -2.1.
Consider `CO[C@H]1O[C@H](CO)[C@@H](OC(=O)Nc2ccc(Oc3ccccc3)cc2)[C@H](OC(=O)Nc2ccccc2)[C@H]1OC(=O)Nc1ccccc1`, for which the composite z-score amounted to 1.5 in [1]; 0.636 in assay [2]; 0.766 in [3]; 1.35 in assay [5]; 1.33 in [6]; 0.24 in assay [7]. Further, the composite z-score in [8] came to 1.2; in assay [9], 0.113; in [10] it was 0.185; in assay [11], 0.838; in [13], 0.62; in assay [14], 1.26. Also, the composite z-score in [15] is -0.278; in assay [16], 0.143; in assay [17], -0.0789; in [18] it was 0.149; in [19], 1.2; in assay [20], 1.8. Further, the z-score in assay [4] is 0.511 (inactive); in assay [12], -2.88.
`CCCCCN1CC=CC23O[C@@H]4/C=C\CCC(C)OC(=O)C4[C@H]2C(=O)N(CCCCCO)[C@@H]3C1=O` (stereo not given in full): the composite z-score in assay [1] is 0.16; in [2] it was -0.499; in assay [3], -0.0779; in assay [5] it was -0.57; in [6], -0.77; in assay [7], 0.361. Also, the composite z-score in [8] is -0.501; in [9], -1.07; in assay [10], -0.362; in assay [11] it was -1.38; in assay [13], -0.594; in assay [14], -0.476. Also, the composite z-score was -0.561 in assay [15]; -0.298 in assay [16]; -0.147 in assay [17]; -0.24 in [18]; -0.912 in assay [19]; -0.937 in assay [20]. The z-score in assay [4] was -0.228 (inactive); in [12], 0.0822.
As for `C=CC(COC(C)=O)NS(=O)(=O)c1ccc(Br)cc1` (stereo not given), the composite z-score is 0.669 in assay [1]; -0.461 in assay [2]; -0.501 in assay [3]; 0.632 in assay [5]; 0.903 in assay [6]; 0.642 in assay [7]. Further, the composite z-score in assay [8] was 1.01; in assay [9], 0.684; in [10], 0.12; in [11], 0.62; in assay [13], 0.65; in assay [14], -0.467. The composite z-score in assay [15] was -0.883; in assay [16], 0.093; in assay [17] it was 0.0948; in [18], -0.149; in assay [19], 0.366; in assay [20], 0.601. Besides, the z-score was 0.217 (inactive) in [4] and -0.437 in [12].
For the compound `Cc1ccc([C@H]2C(C(=O)O)=C[C@@H](C)N2S(=O)(=O)c2ccc(C)cc2)cc1`, the composite z-score is 1.23 in assay [1]; 0.353 in assay [2]; 0.841 in assay [3]; -0.564 in assay [5]; -0.107 in assay [6]; -0.19 in assay [7]. The composite z-score in assay [8] was -0.525; in [9], -1.13; in assay [10], 1.02; in assay [11], 0.801; in assay [13], -0.942; in [14], 1. The composite z-score was 0.0248 in assay [15]; -0.0478 in assay [16]; 0.0062 in assay [17]; -0.0827 in assay [18]; 0.917 in assay [19]; 1.57 in assay [20]. Besides, the values for the z-score in assay [4] and in [12] were 0.709 (inactive) and 0.537, respectively.
